Bioassay records as filed in PubChem BioAssay.
Only some compounds are listed: those with a hit (about 3.1% of all), similar ones and a draw of the others.
pS6 MEF inh – mTORC1 pathway inhibition measured by phospho-rpS6; Tsc2-/- p53-/- MEF, phospho-rpS6 immunofluorescence/PI, 24 h; Potency, µM (doses to about 38.3 µM), actives largely listed as inhibitors; hit rate 0.78% among 44,000; also: nearly all actives have a fitted effect of over 50% in size
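Immunofluorescence of rpS6 phosphorylation in Tsc2-/-, p53-/- MEFs after 24 h compound exposure, normalized to propidium iodide signal. Activity is expressed as % positive cells, thresholded with 7.5 nM rapamycin.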
OvCa metastasis – inhibitors of ovarian cancer cell adhesion and invasion in omental model; hit rate 0.1% among 46,000; Potency, µM (highest dose often 45.8 µM), most hits filed as inhibitors; SKOV3ip1-GFP adhesion/invasion on 3D omental model, fluorescence; also: nearly all actives have a fitted effect of over 65% in size
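Primary human omental fibroblast/mesothelial 3D culture pre-formed 48 h. SKOV3ip1-GFP cells added with compounds (0.36-46 umol/L), incubated 2 h RT/16 h 37 C, fixed; GFP cells quantified at 488/509 nm.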
S16 F2sN tox – S16 Schwann cell cytotoxicity; Potency, µM (top dose mostly 57.5 µM), most hits filed as cytotoxic; hit rate 0.48% among 43,000; S16 Pmp22-F2sN Schwann cells viability, CellTiter-Glo, 24 h; AID 1508642; also: nearly all actives have a fitted effect of over 65% in size
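Viability was measured by CellTiter-Glo luminescence (15 min, room temperature). This followed 24 h at 37 °C of compound exposure (23 nL pin transfer) in S16 Pmp22-F2sN Schwann cells, 500-1,000 per well.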
p53null 32C kill – p53 null cell cytotoxicity, permissive temperature. Potency, µM (titrated, usually from 46.1 µM), actives largely listed as cytotoxic. H1299-neo p53 null cells, ATP luminescence, 24 h, 32C. AID 903. hit rate 0.62% among 55,000; also: nearly all actives have a fitted effect of over 55% in size
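Luminescent ATP readout gave cell viability of p53-null H1299-neo cells after a 24 h compound exposure at the permissive 32C. Titrations ran up to 46 uM, and AC50s were fitted with the standard Hill equation.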
PMP22 txn – PMP22 gene transcription modulation; S16 Pmp22-F2sN Schwann cells (luciferase reporters placed in the Pmp22 gene), FLuc/NLuc coincidence luminescence, 24 h; Potency, µM (highest dose often 57.5 µM), usual class: inhibitors; hit rate 2% among 43,000; active = clear falling dose curves in both reporters; inconclusive = both reporters move, but less clearly or upward; inactive = either reporter flat; the % is the NLuc reporter signal
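S16 Schwann cells carrying FLuc/NLuc coincidence reporter in the Pmp22 3' UTR treated with compound 24 h at 37C; FLuc then NLuc luminescence read sequentially by dual-luciferase reagents.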
p53null 39C kill – selectivity test: cytotoxicity in p53 null cells, nonpermissive temperature; Potency, µM (top dose mostly 46.1 µM), actives largely listed as cytotoxic; H1299 p53-null (neo) cells, 39C, ATPlite viability, 24 h; AID 904; hit rate 0.97% among 55,000; also: nearly all actives have a fitted effect of over 50% in size
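Concentration-response (up to 46 uM) was run for 24 h at the nonpermissive 39C on H1299-p53A138V or H1299-neo cells. ATP content was measured with ATPlite luminescence. AC50 values were Hill-modeled after normalizing between DMSO and 100 uM tamoxifen killing.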
Hits are given with their value. Unless noted, calls follow the shape of the dose curve; as a rule, active = well fitted curve in the direction sought with a large enough effect; inconclusive = small, poorly fitted or top-dose-only effect, or another doubt; inactive = no such curve, though single readings can be large; an effect the other way counts as inactive or inconclusive.

COC(=O)c1c(-c2ccc(Cl)cc2)noc1N1CCN(c2ccc(C(C)=O)cc2)CC1 was read as pS6 MEF inh inactive, OvCa metastasis inactive, S16 F2sN tox inconclusive, p53null 32C kill inactive, PMP22 txn 2.7µM and p53null 39C kill inactive.
`Cc1ccc2scc(N3CCCCC3)c(=O)c2c1` gave pS6 MEF inh inactive, OvCa metastasis inactive, S16 F2sN tox inactive, p53null 32C kill 10µM, PMP22 txn inactive and p53null 39C kill 13µM.
C[C@@H]1O[C@@H](O[C@H]2CC[C@@]3(C)[C@H](CC[C@@H]4[C@H]3C[C@@H](O)[C@]3(C)[C@@H](C5=CC(=O)OC5)CC[C@]43O)C2)C[C@H](O)[C@@H]1O[C@H]1C[C@H](O)[C@H](O[C@H]2C[C@H](O)[C@@H](O)[C@@H](C)O2)[C@H](C)O1 (stereo in doubt) was read as OvCa metastasis inactive.
`COC(=O)c1c(C)oc2ccc(N(C(=O)c3ccncc3)S(=O)(=O)c3cc(C)ccc3C)cc12` gave pS6 MEF inh inconclusive, OvCa metastasis inactive, S16 F2sN tox inconclusive, p53null 32C kill inactive, PMP22 txn 12µM and p53null 39C kill inactive.
For Cc1oc(-c2cccc(Cl)c2)nc1CN1CCC(C(=O)NCCc2ccc(Cl)cc2)CC1 the results were pS6 MEF inh inactive, OvCa metastasis inactive, S16 F2sN tox inactive, p53null 32C kill inactive, PMP22 txn inactive and p53null 39C kill inactive.
`CCN(c1ccccc1)S(=O)(=O)c1ccc2[nH]cc(C(=O)NC3CCCCC3)c(=O)c2c1` gave pS6 MEF inh inactive, OvCa metastasis inactive, S16 F2sN tox inactive, p53null 32C kill inactive, PMP22 txn inconclusive and p53null 39C kill inactive.
For O=C(O)c1ccc2nc(-c3cc4cc(F)ccc4oc3=O)[nH]c2c1 the results were pS6 MEF inh inactive, OvCa metastasis inactive, S16 F2sN tox inactive, p53null 32C kill inactive, PMP22 txn inactive and p53null 39C kill inactive.
For CCN(CC)CCN(C(=O)c1ccco1)c1nc2c(C)c(C)ccc2s1 the results were pS6 MEF inh inactive, OvCa metastasis inactive, S16 F2sN tox inactive, p53null 32C kill inactive, PMP22 txn inconclusive and p53null 39C kill inactive.
Screening O=C1NC(=O)[C@@H](c2cn3c4c(cccc24)CCC3)[C@H]1c1c[nH]c2ccccc12 returned OvCa metastasis inactive.
CSc1oc(-c2ccc(F)cc2)nc1S(=O)(=O)c1ccccc1 was read as p53null 32C kill inactive and p53null 39C kill inactive.
For COc1ccc(S(=O)(=O)N(C(=O)c2ccncc2)c2ccc3oc(C)c(C(C)=O)c3c2)cc1 the results were pS6 MEF inh 18µM, OvCa metastasis inconclusive, S16 F2sN tox inconclusive, p53null 32C kill inactive, PMP22 txn 13µM and p53null 39C kill inconclusive.
COc1cccc(C2CC(=O)Nc3cc4c(cc32)OCCO4)c1OC (stereo unspecified) was read as pS6 MEF inh 14.7µM, OvCa metastasis inactive, S16 F2sN tox inactive, p53null 32C kill inactive, PMP22 txn inactive and p53null 39C kill inactive.
For COc1ccc(N(C(=O)Cn2nnc3ccccc32)C(C(=O)NCc2ccccc2)c2ccc(F)cc2)cc1 (stereo unspecified) the results were pS6 MEF inh inactive, OvCa metastasis inactive, S16 F2sN tox inactive, p53null 32C kill inactive, PMP22 txn inactive and p53null 39C kill inactive.
`Cc1cc(N2CCN(C)CC2)nc2ccc(NC(=O)Nc3cccc(Cl)c3)cc12` gave pS6 MEF inh inconclusive, OvCa metastasis inactive, S16 F2sN tox 25µM, p53null 32C kill inactive, PMP22 txn inconclusive and p53null 39C kill inconclusive.
`CCOc1ccc(S(=O)(=O)N(C(C)=O)c2ccc3oc(C)c(C(=O)OC)c3c2)cc1` gave pS6 MEF inh 6.6µM, OvCa metastasis inactive, S16 F2sN tox inconclusive, p53null 32C kill inactive, PMP22 txn 5.4µM and p53null 39C kill inconclusive.
Fc1ccc(-n2ncc3c(N4CCC(Cc5ccccc5)CC4)ncnc32)cc1 was read as pS6 MEF inh inactive, OvCa metastasis inactive, S16 F2sN tox inactive, p53null 32C kill inactive, PMP22 txn inactive and p53null 39C kill inactive.
Screening COc1ccc(S(=O)(=O)NCC(c2ccco2)S(=O)(=O)c2cccs2)cc1OC (stereo unspecified) returned pS6 MEF inh inactive, OvCa metastasis inactive, S16 F2sN tox 20µM, p53null 32C kill inactive, PMP22 txn inconclusive and p53null 39C kill inactive.
CSc1n[nH]c(NCc2ccc(C)cc2)n1 was read as p53null 32C kill 20µM and p53null 39C kill 11µM.
CC(C)(C)OC(=O)N1CCC(c2c(C(=O)NCCN3CCC(Cc4ccccc4)CC3)cnn2-c2cccc(Cl)c2)CC1 was read as pS6 MEF inh 14.7µM, OvCa metastasis inconclusive, S16 F2sN tox 25.1µM, p53null 32C kill inactive, PMP22 txn inconclusive and p53null 39C kill inactive.
Fc1ccc(-n2ncc3c(N4CCCCCC4)ncnc32)cc1 was read as pS6 MEF inh inactive, OvCa metastasis inactive, S16 F2sN tox inactive, p53null 32C kill inconclusive, PMP22 txn inactive and p53null 39C kill 14.1µM.
For O=S(=O)(NCC(c1cccs1)S(=O)(=O)c1ccccc1)c1ccccc1 (stereo unspecified) the results were pS6 MEF inh inconclusive, OvCa metastasis inactive, S16 F2sN tox 10µM, p53null 32C kill inactive, PMP22 txn 15µM and p53null 39C kill inactive.
CCOC(=O)c1cccc(NC(=O)c2cc3cc4cc(OC)ccc4nc3s2)c1 was read as pS6 MEF inh inactive, OvCa metastasis inactive, S16 F2sN tox inactive, p53null 32C kill inactive, PMP22 txn inconclusive and p53null 39C kill inactive.
Screening COc1cc2c(NC3CCN(C(C)C)CC3)nc(C3CCCCC3)nc2cc1OCCCN1CCCC1 returned OvCa metastasis 12µM.
Cc1ccc2[nH]c(=O)c3cc(C(=O)NCCCN4CCC(C)CC4)sc3c2c1 was read as pS6 MEF inh 3.3µM, OvCa metastasis inconclusive, S16 F2sN tox inconclusive, p53null 32C kill inactive, PMP22 txn inconclusive and p53null 39C kill inconclusive.
For Cc1oc(-c2cccc(Cl)c2)nc1CN1CCCC(C(=O)NCCc2ccc(Cl)cc2)C1 (stereo unspecified) the results were pS6 MEF inh inactive, OvCa metastasis inactive, S16 F2sN tox inconclusive, p53null 32C kill inactive, PMP22 txn inconclusive and p53null 39C kill 20µM.
Screening COc1cc2c(Oc3ccc4[nH]c(C)cc4c3F)ncnc2cc1OCCCN1CCCC1 returned OvCa metastasis inactive.
For CCOc1ccc(S(=O)(=O)NCC(c2ccco2)S(=O)(=O)c2ccc(C)cc2)cc1 (stereo unspecified) the results were pS6 MEF inh inactive, OvCa metastasis inactive, S16 F2sN tox inactive, p53null 32C kill inactive, PMP22 txn inconclusive and p53null 39C kill inactive.
Screening CS(=O)(=O)c1oc(-c2ccc(F)cc2)nc1S(=O)(=O)c1ccc(Cl)cc1 returned pS6 MEF inh inconclusive, OvCa metastasis inactive, S16 F2sN tox 5.62µM, p53null 32C kill inconclusive, PMP22 txn 4.47µM and p53null 39C kill inconclusive.
Screening Cn1c(=O)c2c(nc(NCc3ccccc3)n2Cc2ccccc2)n(C)c1=O returned pS6 MEF inh inactive, OvCa metastasis inactive, S16 F2sN tox inconclusive, p53null 32C kill inactive, PMP22 txn 13.4µM and p53null 39C kill inactive.
